The list shows a part of the results. No count for the full screen is at hand.
Target: furin, P09958
Assay: furin cleavage Z-score vs untreated control; higher = more cleavage, active = 3.5 or more, inactive = 1 or less, 8 variable residues between constant flanks
Experimental: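 Multiplexed peptide-cDNA fusion cleavage assay. 8-mer variable peptides flanked by constant Cys-Ala (N-term) and Ala-Gly-Asn-Ala-Ser-Ala-Ser-Ala (C-term) and conjugated to a cDNA oligonucleotide were bead-immobilised via the N-terminus. They were treated with purified furin at a 1:10 enzyme:substrate ratio in 50 mM HEPES pH 7.5, 1 mM CaCl2, 100 mM NaCl for 7.5, 15 or 30 min. Released cDNA was counted by next-generation sequencing, and log counts versus no-furin controls were lowess-adjusted and converted to robust Z-scores.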

Chain of furin, P09958 (P09958 whole entry): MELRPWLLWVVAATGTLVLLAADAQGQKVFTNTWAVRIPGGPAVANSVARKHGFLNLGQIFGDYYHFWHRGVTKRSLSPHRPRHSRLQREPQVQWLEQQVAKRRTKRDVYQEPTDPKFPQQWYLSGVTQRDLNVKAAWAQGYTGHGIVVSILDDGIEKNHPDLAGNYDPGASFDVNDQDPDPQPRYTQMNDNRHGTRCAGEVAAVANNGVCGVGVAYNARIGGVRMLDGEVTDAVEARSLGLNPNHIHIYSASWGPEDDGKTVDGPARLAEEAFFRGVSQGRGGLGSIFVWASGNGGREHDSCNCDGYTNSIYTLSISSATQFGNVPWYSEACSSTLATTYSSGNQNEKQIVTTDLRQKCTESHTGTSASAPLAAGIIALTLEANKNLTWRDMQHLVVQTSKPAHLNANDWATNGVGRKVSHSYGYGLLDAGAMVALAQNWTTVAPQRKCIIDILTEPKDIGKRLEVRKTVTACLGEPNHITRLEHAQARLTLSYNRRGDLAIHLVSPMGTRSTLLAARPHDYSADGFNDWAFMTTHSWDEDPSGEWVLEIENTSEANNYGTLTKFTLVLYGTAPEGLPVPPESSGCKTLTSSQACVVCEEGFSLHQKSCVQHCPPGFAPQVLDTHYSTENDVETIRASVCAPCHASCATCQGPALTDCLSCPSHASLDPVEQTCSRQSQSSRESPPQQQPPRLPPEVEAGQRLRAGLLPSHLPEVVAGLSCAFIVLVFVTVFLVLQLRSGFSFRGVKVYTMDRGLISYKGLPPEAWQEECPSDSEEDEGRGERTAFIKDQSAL

Sequence | furin cleavage Z-score (7.5 min) | furin cleavage Z-score (15 min) | furin cleavage Z-score (30 min)
CAIKGGRHLIAGNASASA [HC853] | -0.712 (inactive) | -0.368 (inactive) | 0.443 (inactive)
CADGEVVTSTAGNASASA [HC2296] | 0.392 (inactive) | 0.826 (inactive) | -0.278 (inactive)
CAVRLRAYMNAGNASASA [HC929] | 0.615 (inactive) | -1.18 (inactive) | 1.3
CAYKVLVLNPAGNASASA [HC785] | 1.85 | -0.276 (inactive) | -1.39 (inactive)
CARSKRYVHLAGNASASA [FS-2381] | 2.83 | 5.52 (active) | 7.4 (active)
CARSGRDSGYAGNASASA [FS-2303] | -0.464 (inactive) | -0.846 (inactive) | -1.58 (inactive)
CARSKRPSTDAGNASASA [FS-2606] | -0.273 (inactive) | 0.303 (inactive) | 0.307 (inactive)
CARSKKPKGLAGNASASA [FS-3082] | 0.217 (inactive) | -0.722 (inactive) | -1.55 (inactive)
CARSKRDEKLAGNASASA [FS-2810] | 3.32 | 5.67 (active) | 5.15 (active)
CARSKRDYTPAGNASASA [FS-1928] | 6.07 (active) | 5.96 (active) | 6.83 (active)
CARSKRRWAPAGNASASA [FS-2307] | 0.891 (inactive) | 0.79 (inactive) | 2.12
CARSKRDPDLAGNASASA [FS-2087] | -0.408 (inactive) | 0.763 (inactive) | 0.503 (inactive)
CARSKRDSTYAGNASASA [FS-3169] | 6.51 (active) | 7.64 (active) | 7.09 (active)
CAKALGLLQTAGNASASA [HC1026] | -0.0968 (inactive) | 0.32 (inactive) | -1.95 (inactive)
CAEQGMMLAEAGNASASA [HC1020] | 0.411 (inactive) | 0.355 (inactive) | -0.0666 (inactive)
CAGLLRFCALAGNASASA [HC619] | -0.221 (inactive) | -0.963 (inactive) | 0.576 (inactive)
CARNQRDAWIAGNASASA [FS-2731] | -0.28 (inactive) | -0.224 (inactive) | -0.1 (inactive)
CARTKRNAKIAGNASASA [FS-2384] | 8.15 (active) | 8.32 (active) | 7.88 (active)
CARTKRFLSYAGNASASA [FS-2826] | 4.24 (active) | 5.3 (active) | 6.61 (active)
CARPWKSVSEAGNASASA [FS-2060] | -0.467 (inactive) | 0.327 (inactive) | 1.73
CARIPREVSEAGNASASA [FS-2031] | 7.41 (active) | 8.89 (active) | 7.69 (active)
CAVVCCSLSYAGNASASA [HC2045] | 0.285 (inactive) | 2.15 | 0.578 (inactive)
CARGARLVSEAGNASASA [FS-1708] | 0.305 (inactive) | -0.752 (inactive) | 0.671 (inactive)
CARTKRFVSEAGNASASA [FS-3106] | 7.52 (active) | 9.36 (active) | 7.54 (active)

Sequence | furin cleavage Z-score (7.5 min) | furin cleavage Z-score (15 min) | furin cleavage Z-score (30 min)
CARTKRKPSIAGNASASA [FS-2612] | 0.358 (inactive) | -0.0194 (inactive) | 0.82 (inactive)
CARGLDVSVIAGNASASA [HC870] | 1.35 | -0.274 (inactive) | -0.641 (inactive)
CAAPGERPSGAGNASASA [HC912] | -0.474 (inactive) | 0.136 (inactive) | -0.967 (inactive)
CANLVYSTTSAGNASASA [HC1388] | 1.17 | -0.567 (inactive) | 1.86
CATTPCSFSWAGNASASA [HC1887] | -1.16 (inactive) | -1.65 (inactive) | 0.982 (inactive)
CAKVPAAYAAAGNASASA [HC780] | 0.0632 (inactive) | -0.0412 (inactive) | -3.37 (inactive)
CARARRTLGHAGNASASA [FS-1684] | 6.43 (active) | 8.11 (active) | 7.53 (active)
CALTKRLKRHAGNASASA [FS-689] | 12.6 (active) | 12.3 (active) | 9.95 (active)
CARARRDDPHAGNASASA [FS-2888] | 5.71 (active) | 7.99 (active) | 5.78 (active)
CARARRTTIYAGNASASA [FS-3151] | -0.153 (inactive) | 1.46 | 4.35 (active)
CAYTTGPCTPAGNASASA [HC1193] | -1.22 (inactive) | 0.109 (inactive) | -1.36 (inactive)
CALSPGALVVAGNASASA [HC1104] | -0.255 (inactive) | 1.25 | 0.572 (inactive)
CAVVCNSMSYAGNASASA [HC98] | -1.2 (inactive) | 0.223 (inactive) | -0.488 (inactive)
CAEGVFTGLTAGNASASA [HC940] | -0.801 (inactive) | 0.108 (inactive) | -0.239 (inactive)
CAEGVTSTWVAGNASASA [HC2176] | 0.155 (inactive) | -0.512 (inactive) | 0.24 (inactive)
CAGPVIQMYTAGNASASA [HC708] | -1.34 (inactive) | -0.0874 (inactive) | 0.0794 (inactive)
CAEAKRGSSSAGNASASA [FS-2476] | -2.29 (inactive) | -0.0771 (inactive) | 0.074 (inactive)
CARARRTKRHAGNASASA [FS-1255] | 11.2 (active) | 11.8 (active) | 8.26 (active)
CALRKRRKRKAGNASASA [FS-1030] | 10.7 (active) | 11.4 (active) | 9.12 (active)
CAFSQRRKRRAGNASASA [FS-775] | 6.61 (active) | 5.92 (active) | 6.42 (active)
CARSQPRGRRAGNASASA [HC188] | 4.16 (active) | 5.3 (active) | 4.87 (active)
CARKQRKKKAAGNASASA [FS-1262] | 0.332 (inactive) | 1.6 | 1.96
CARSQRRKKAAGNASASA [FS-865] | 4.39 (active) | 4.99 (active) | 5.15 (active)
